This passage reports sensor-assay potency score (higher = more potent) results from the OligoGym collection.

Test in all cases: pooled miR-30 sensor sort-seq; sequence = guide strand
Settings in all cases: shRNA

Test [1] concerns the target ZNF24.
For test [2], the target named is ZNF250.
Test [3] deals with ZNF233.
Test [4] has as its target ZNF219.
Test [5] addresses ZNF300.
Test [6] deals with ZNF259.
The target in test [7] is ZNF263.
For test [8], the target named is ZNF322A.
For test [9], the target named is ZNF512B.
In test [10] the target is ZNF592.
The target in test [11] is ZNF836.
Further: reference of the scale not given here.

The sequence TTCTGCATTGTGTCTTCTCTGA had a sensor-assay potency score (higher = more potent) in test [1] of 0.000948.

In test [1], TAAGTATTGAATCTTCTTCCAC registered a sensor-assay potency score (higher = more potent) of -0.673.

As for TTTGTGTGCGTCTCTGGCCTGA, the sensor-assay potency score (higher = more potent) in test [1] is -0.444.

TAGTGCTCCATTTTCAGTCCTA displayed a sensor-assay potency score (higher = more potent) in [1] of 0.194.

In test [1], TAATGCTGAAGGAAGCTCCTGC returned a sensor-assay potency score (higher = more potent) of 0.616.

In the case of TGTATGTATCTTGTGATGCTGA, the sensor-assay potency score (higher = more potent) in [2] is -0.256.

As for TAAGACCTGAACTTCACGGTGG, the sensor-assay potency score (higher = more potent) in test [2] was 0.671.

For TTAATTTACTTGTAAATTGTTC, the sensor-assay potency score (higher = more potent) in [3] is -0.905.

Sequence TTGAGGTGATGTGCTGAGCGGA came in with a sensor-assay potency score (higher = more potent) in [4] of -0.983.

In [3], TAATCTTACTTCTTGAAGGGTA gave a sensor-assay potency score (higher = more potent) of 0.461.

With TCTTGTGTCCTGAACACCCATC, in test [3], the sensor-assay potency score (higher = more potent) was -0.866.

In the case of TTAATCTTACTTCTTGAAGGGT, in test [3], the sensor-assay potency score (higher = more potent) is -0.195.

In test [4], TATCGCTGCAGATCCAGCTCGC had a sensor-assay potency score (higher = more potent) of 0.347.

Take TGGATGATGATCTCGAACCCAA: the sensor-assay potency score (higher = more potent) in test [1] is -0.874.

As to TATCCTGTCACTTACTTCCCAT, the sensor-assay potency score (higher = more potent) in test [3] was -0.636.

For TTTGCTGACACCTACTCTGATA, the sensor-assay potency score (higher = more potent) in test [3] is -0.77.

As for TCTTCTACTAGTACTTCCCGTT, the sensor-assay potency score (higher = more potent) in [1] is 0.168.

The sequence TGTCTTGTTGTGTACAGGCTGT had a sensor-assay potency score (higher = more potent) in [2] of -0.552.

On to TTGTCTGAGTAGTCACTCCACA, for which, in test [2], the sensor-assay potency score (higher = more potent) is -0.51.

Take AAAAATTTGAGGAACACCCATA: in test [1], the sensor-assay potency score (higher = more potent) was -0.922.

In the case of ATGTACACAACTTCTCTCCTGG, in test [3], the sensor-assay potency score (higher = more potent) was -0.0529.

In turn, TTCTTGTGTCCTGAACACCCAT registered a sensor-assay potency score (higher = more potent) in test [3] of -0.736.

With TGGAGTATCGCTGCAGATCCAG, the sensor-assay potency score (higher = more potent) in test [4] was -1.26.

Take TCCAACTCCAGCAACAGGCGTG: the sensor-assay potency score (higher = more potent) in test [4] was -0.967.

In test [1], TTGAGGAACACCCATACTGAGA had a sensor-assay potency score (higher = more potent) of -1.26.

TATTAGGTCTTGATTACTGGTT showed a sensor-assay potency score (higher = more potent) in test [3] of -0.618.

TACACTGCACACATAGGGCTTC: the sensor-assay potency score (higher = more potent) in test [2] was -0.55.

In test [3], TTTACTTGTAAATTGTTCCCAT yielded a sensor-assay potency score (higher = more potent) of 0.845.

The sequence TTTAGCAACTTGGACCTCTTGC registered a sensor-assay potency score (higher = more potent) in test [3] of 0.0723.

With TTCACTCTCCAAATCCTCCAGC, in test [1], the sensor-assay potency score (higher = more potent) was -0.297.

TCGCAGATGCACTTTGAGGTGA showed a sensor-assay potency score (higher = more potent) in test [4] of -0.383.

Turning to TAAAAATTTGAGGAACACCCAT, the sensor-assay potency score (higher = more potent) in test [1] was -0.488.

With TTTCTCTTTCTTTCAAACCTGC, the sensor-assay potency score (higher = more potent) in test [1] was determined as 0.00433.

TATCTCATTTTGATTCTTGTGT showed a sensor-assay potency score (higher = more potent) in test [3] of 0.251.

TTCCGCAGAAAGGACAATCCTT: the sensor-assay potency score (higher = more potent) in test [4] is -0.585.

In turn, TGTAGGTGATACTTGAGCGAGC returned a sensor-assay potency score (higher = more potent) in test [4] of -0.911.

In test [4], TTTATTGGGGACACGACTCTGC yielded a sensor-assay potency score (higher = more potent) of 0.537.

Sequence TGTATTTTGACTCTCTCCCTTG had a sensor-assay potency score (higher = more potent) in test [2] of -0.459.

Turning to TTACTAAGGACTGAGCTCTGGC, the sensor-assay potency score (higher = more potent) in [2] turned out to be 0.163.

TACTTGAGCGAGCCGGACTGGG showed a sensor-assay potency score (higher = more potent) in test [4] of -1.26.

The sequence TGAGTTGTGACTTCTTAGCAAA had a sensor-assay potency score (higher = more potent) in test [5] of -1.22.

As for TAAAACAAGGTCTGACTTCTGA, the sensor-assay potency score (higher = more potent) in [5] was -0.123.

As for TCACACTTGCATCACAAGCTGT, in [6], the sensor-assay potency score (higher = more potent) was -0.681.

As for ATGAGTTCTGTCTTCCTGCTGA, the sensor-assay potency score (higher = more potent) in test [5] amounted to 0.161.

In turn, TTTTGTGACACTGAATCGCCAA gave a sensor-assay potency score (higher = more potent) in test [2] of 0.484.

In turn, TTTTATGCCAATCCTCTGCTGC yielded a sensor-assay potency score (higher = more potent) in test [7] of 0.0855.

Sequence TTAGTCTTAACATCTAATGCTT yielded a sensor-assay potency score (higher = more potent) in test [5] of -0.171.

TTTTTTTCTTGAATTGCTCTTA came in with a sensor-assay potency score (higher = more potent) in [5] of 0.496.

Sequence TGAAGCTCGGTGACTCTCGTGC gave a sensor-assay potency score (higher = more potent) in [7] of 0.166.

For TTCACCAATGTGTACTGTCTGA, the sensor-assay potency score (higher = more potent) in [8] was -0.693.

In the case of TTATCAGACACCTACTTCCTCT, in test [7], the sensor-assay potency score (higher = more potent) is -0.271.

For TAGTCTTAACATCTAATGCTTC, in test [5], the sensor-assay potency score (higher = more potent) was -0.419.

For TTCCACATTCAGAACAATCATA, the sensor-assay potency score (higher = more potent) in test [5] is -0.99.

In [8], TAAGACAGGAGCTTCTACCAAA showed a sensor-assay potency score (higher = more potent) of -0.88.

The sequence TTGTACTAGCTTCATGTTGGTC displayed a sensor-assay potency score (higher = more potent) in test [6] of -0.732.

On to TTTTCCACAAAACTGTTCCCTG, for which the sensor-assay potency score (higher = more potent) in test [6] is -0.697.

As for TTATAGGGTCTCTCTCCCGTAT, the sensor-assay potency score (higher = more potent) in test [7] is -0.848.

In turn, TTCGATGATCTGGTCCATCTTC displayed a sensor-assay potency score (higher = more potent) in test [6] of -0.231.

In test [2], TTATTTTCTTGATCAATCCTCC registered a sensor-assay potency score (higher = more potent) of 0.32.

Take TAACACAATAGGCTCACACTTG: in test [6], the sensor-assay potency score (higher = more potent) is -0.434.

TCAGTCTTCACCACTTCTCTGT yielded a sensor-assay potency score (higher = more potent) in [6] of 0.0434.

In [7], TTCAGTGCAGTCCACACCCATA registered a sensor-assay potency score (higher = more potent) of -1.37.

Consider TACACAGTCTTTCAGCTGCATG, for which the sensor-assay potency score (higher = more potent) in test [7] was -1.42.

Consider TAAACTCCTGTAGTCTCTCCGT, for which the sensor-assay potency score (higher = more potent) in test [6] is -0.469.

Take TTTGGCTGCAGTTCCTTCGGTC: the sensor-assay potency score (higher = more potent) in test [7] came to 0.0507.

In test [7], TTTCAGTGCAGTCCACACCCAT yielded a sensor-assay potency score (higher = more potent) of -0.797.

TTCTGTATGCTTAACTTGCTGT: the sensor-assay potency score (higher = more potent) in test [5] is -0.0649.

Sequence TTCATTTCTGAGATCTTCCTCT had a sensor-assay potency score (higher = more potent) in test [6] of 0.123.

In turn, TATGAGTCAACTAACTATGAGA displayed a sensor-assay potency score (higher = more potent) in test [8] of -0.783.

As to TTGTAGTGTGTGATCACCAGGG, the sensor-assay potency score (higher = more potent) in test [6] was found to be 0.392.

TTACTGAATCTGATCAACCTAT came in with a sensor-assay potency score (higher = more potent) in test [5] of -0.267.

Take TTCTGAGATCTTCCTCTTCTGG: in test [6], the sensor-assay potency score (higher = more potent) is -1.55.

In the case of TTGCAGTAACAGTTCATGCATA, in [6], the sensor-assay potency score (higher = more potent) is -0.757.

In test [5], TTGCTCTTATAACAACTCGGTA gave a sensor-assay potency score (higher = more potent) of -1.42.

In test [2], TTAACAGAGACTTCTCTTGGGC came in with a sensor-assay potency score (higher = more potent) of -0.0398.

TTCAGTTTGACAATGAACTCAT: the sensor-assay potency score (higher = more potent) in test [6] was determined as 0.875.

As for TTTTTCACCAATGTGTACTGTC, in [8], the sensor-assay potency score (higher = more potent) turned out to be 0.583.

Consider TAAGGTAAACTGGACAGTCAGG, for which the sensor-assay potency score (higher = more potent) in test [7] was -0.825.

TTGAAGCTCGGTGACTCTCGTG returned a sensor-assay potency score (higher = more potent) in test [7] of -0.044.

In the case of TTTGTGACACTGAATCGCCAAA, in [2], the sensor-assay potency score (higher = more potent) was -1.66.

Consider TTCGGAACCAGTTCTCTGCGTG, for which the sensor-assay potency score (higher = more potent) in [9] is -0.0926.

Regarding TTTAGAACTCTCTTTAGTGGGC, the sensor-assay potency score (higher = more potent) in [10] was found to be 0.465.

In the case of TTTGTCATGCTCTCGTCCCCTT, in test [10], the sensor-assay potency score (higher = more potent) is -0.419.

On to TTGTTTTAAGACTCTCTGCAGT, for which the sensor-assay potency score (higher = more potent) in [11] was -0.237.
